Data from the supplement of paper PMC10849652.
About 8,800 targets were measured; listed, in parts, are those with a hit and a random draw of the rest. About 0.5% of all pairs of compound and target were hits. A number with no mark means an inactive call.

What was measured:
Assay in all cases: log2 fold change, soluble protein after heating vs DMSO (PISA); higher = thermal stabilisation; K562 lysate, 10 uM; active = over 0.2 and 3.5 SD of the protein, either way, in both replicates (recomputed)
erlotinib = compound: C#Cc1cccc(Nc2ncnc3cc(OCCOC)c(OCCOC)cc23)c1 [erlotinib]
Method in brief: (§1)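 Values give the log-two fold change in thermal stability against solvent controls, from duplicates. Crude K562 extract at 1 mg/mL protein, made by dounce homogenisation in PBS pH 7.4 with 1 mM MgCl2, was treated with 10 μM compound for 30 min. After 3 min heating across 48°C-58°C, aliquots were pooled, adjusted to 0.5% NP-40 at 4°C and centrifuged at 21,000xg for 90 min. The supernatant was measured by TMTpro 16plex LC-MS/MS with channel sums equalised.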

[1] = compound: C/C(=N\NC(=O)C1=CC(=CC=C1)S(=O)(=O)N2CCOCC2)/C3=C(C=CC(=C3)Cl)O
Method in brief: as §1

[2] = compound: C1=CC(=CC=C1C2=NC3=C(N2)C=C(C=C3)C(=O)N)OC4=CC=C(C=C4)Cl
Method in brief: as §1

[3] = compound: C1=CC2=C(C=CC(=C2)/C=C\3/C(=O)NC(=NCC4=CC=CS4)S3)N=C1
Method in brief: as §1

[4] = compound: C1=CC2=NC=CN=C2C=C1/C=C/3\C(=O)NC(=O)S3
Method in brief: as §1

[5] = compound: C1=CC=C(C=C1)C2=NC(=C(N2)C3=CC=NC=C3)C4=CC(=C(C=C4)Cl)O
Method in brief: as §1

[6] = compound: C1=CC=C2C(=C1)C3=NNC4=CC=CC(=C43)C2=O
Method in brief: as §1

[7] = compound: C1CCN(C1)C(=O)NC2=CC=CC(=C2)NC3=NC=C(C(=N3)NCCC4=CN=CN4)Br
Method in brief: as §1

[8] = compound: C1CN(CCC1(CC2=CC=C(C=C2)Cl)N)C3=NC=NC4=C3C=CN4
Method in brief: as §1

IRAK-1-4 Inhibitor I = compound: C1COCCN1CCN2C3=CC=CC=C3N=C2NC(=O)C4=CC(=CC=C4)[N+](=O)[O-] [IRAK-1-4 Inhibitor I]
Method in brief: as §1

ibrutinib = compound: C=CC(=O)N1CCC[C@@H](n2nc(-c3ccc(Oc4ccccc4)cc3)c3c(N)ncnc32)C1 [ibrutinib]
Method in brief: as §1

[9] = compound: CC(=O)c1cnc2ccc(-c3cc(Cl)c(O)c(Cl)c3)nc2c1N[C@H]1CC[C@H](CN(C)C)CC1
Method in brief: as §1

ralimetinib = compound: CC(C)(C)Cn1c(N)nc2ccc(-c3[nH]c(C(C)(C)C)nc3-c3ccc(F)cc3)nc21 [ralimetinib]
Method in brief: as §1

[10] = compound: CC(C)(O)CC(=O)NCCn1ccc2ncnc(Nc3ccc(Oc4cccc(C(F)(F)F)c4)c(Cl)c3)c21
Method in brief: as §1

[11] = compound: CC(C)C1=C2N=C(C=C(N2N=C1)NCC3=CC=CC=C3)NCCCCCCN
Method in brief: as §1

[12] = compound: CC1=C(C(CC(=O)N1)C2=CC=C(C=C2)C(F)(F)F)C(=O)NC3=C(C=C4C(=C3)C=NN4)F
Method in brief: as §1

[13] = compound: CC1=C(C2=C(C=C1)C(=O)C3=CC=CC=C3N2CCCN)C
Method in brief: as §1

[14] = compound: CC1=C(C=C(C=C1)NC(=O)C2=CC(=CC=C2)C(C)(C)C#N)NC3=CC4=C(C=C3)N=CN(C4=O)C
Method in brief: as §1

[15] = compound: CC1=C(C=C(C=C1)NC(=O)C2=CC(=CC=C2)N(C)C)NC(=O)C3=CC=C(C=C3)O
Method in brief: as §1

[16] = compound: CC1=CC=C(C=C1)SC2=C3C=C(SC3=CN=C2)C(=O)N
Method in brief: as §1

Sequence of UniProt Q7Z5Y7 (Q7Z5Y7 whole entry, looked up): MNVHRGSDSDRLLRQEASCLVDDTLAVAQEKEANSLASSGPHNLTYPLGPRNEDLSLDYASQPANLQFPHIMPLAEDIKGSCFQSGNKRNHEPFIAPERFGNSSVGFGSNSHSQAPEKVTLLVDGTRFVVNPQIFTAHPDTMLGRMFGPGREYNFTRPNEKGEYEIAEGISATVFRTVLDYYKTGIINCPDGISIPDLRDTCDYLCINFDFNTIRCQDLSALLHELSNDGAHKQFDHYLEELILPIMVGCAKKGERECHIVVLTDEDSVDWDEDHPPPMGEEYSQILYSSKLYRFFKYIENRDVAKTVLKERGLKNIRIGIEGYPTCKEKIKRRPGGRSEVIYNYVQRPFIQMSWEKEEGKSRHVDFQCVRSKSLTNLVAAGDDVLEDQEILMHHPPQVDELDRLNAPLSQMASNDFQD
Sequence of UniProt O15357 (O15357 whole entry, looked up): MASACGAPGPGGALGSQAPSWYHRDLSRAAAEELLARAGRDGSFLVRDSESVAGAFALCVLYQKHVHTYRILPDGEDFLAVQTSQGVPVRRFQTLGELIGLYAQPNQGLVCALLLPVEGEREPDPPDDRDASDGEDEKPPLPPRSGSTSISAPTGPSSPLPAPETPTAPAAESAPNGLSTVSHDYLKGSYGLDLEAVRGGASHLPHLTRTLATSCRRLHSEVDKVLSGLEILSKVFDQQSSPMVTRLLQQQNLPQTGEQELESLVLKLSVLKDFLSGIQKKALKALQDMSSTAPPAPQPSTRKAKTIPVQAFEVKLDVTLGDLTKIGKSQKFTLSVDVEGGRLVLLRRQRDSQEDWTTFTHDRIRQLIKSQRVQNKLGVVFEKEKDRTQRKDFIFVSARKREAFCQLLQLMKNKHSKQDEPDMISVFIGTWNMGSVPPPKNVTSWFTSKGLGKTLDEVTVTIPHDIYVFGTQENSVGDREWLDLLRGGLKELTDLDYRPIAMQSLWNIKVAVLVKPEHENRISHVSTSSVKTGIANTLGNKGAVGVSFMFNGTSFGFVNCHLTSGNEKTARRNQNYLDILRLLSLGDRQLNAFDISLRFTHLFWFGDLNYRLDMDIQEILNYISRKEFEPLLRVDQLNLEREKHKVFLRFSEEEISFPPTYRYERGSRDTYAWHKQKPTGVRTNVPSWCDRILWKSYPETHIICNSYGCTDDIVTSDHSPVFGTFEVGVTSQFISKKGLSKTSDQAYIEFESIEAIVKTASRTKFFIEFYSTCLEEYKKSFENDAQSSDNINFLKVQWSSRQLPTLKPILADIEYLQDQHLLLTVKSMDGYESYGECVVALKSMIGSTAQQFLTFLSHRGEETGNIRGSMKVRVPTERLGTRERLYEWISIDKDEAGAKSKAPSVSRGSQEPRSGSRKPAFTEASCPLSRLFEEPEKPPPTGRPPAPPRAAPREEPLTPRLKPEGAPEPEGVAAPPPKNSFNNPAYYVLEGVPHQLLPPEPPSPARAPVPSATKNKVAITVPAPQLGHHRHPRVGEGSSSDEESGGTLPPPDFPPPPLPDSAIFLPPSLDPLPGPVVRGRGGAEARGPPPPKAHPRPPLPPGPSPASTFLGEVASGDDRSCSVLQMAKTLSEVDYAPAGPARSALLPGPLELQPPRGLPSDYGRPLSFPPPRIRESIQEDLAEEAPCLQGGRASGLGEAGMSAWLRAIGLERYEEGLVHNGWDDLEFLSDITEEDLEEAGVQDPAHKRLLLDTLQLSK
Sequence of UniProt Q99795 (Q99795 whole entry, looked up): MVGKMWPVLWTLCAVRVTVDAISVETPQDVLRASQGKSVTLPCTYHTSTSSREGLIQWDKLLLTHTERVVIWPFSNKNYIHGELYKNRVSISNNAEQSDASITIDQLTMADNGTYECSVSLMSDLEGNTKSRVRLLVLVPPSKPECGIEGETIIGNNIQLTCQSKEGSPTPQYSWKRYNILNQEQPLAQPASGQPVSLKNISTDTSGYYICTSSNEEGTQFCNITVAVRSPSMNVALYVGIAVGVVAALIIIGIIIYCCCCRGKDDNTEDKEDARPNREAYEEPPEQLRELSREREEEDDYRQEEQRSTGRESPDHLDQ
Sequence of UniProt P11142 (P11142 whole entry, looked up): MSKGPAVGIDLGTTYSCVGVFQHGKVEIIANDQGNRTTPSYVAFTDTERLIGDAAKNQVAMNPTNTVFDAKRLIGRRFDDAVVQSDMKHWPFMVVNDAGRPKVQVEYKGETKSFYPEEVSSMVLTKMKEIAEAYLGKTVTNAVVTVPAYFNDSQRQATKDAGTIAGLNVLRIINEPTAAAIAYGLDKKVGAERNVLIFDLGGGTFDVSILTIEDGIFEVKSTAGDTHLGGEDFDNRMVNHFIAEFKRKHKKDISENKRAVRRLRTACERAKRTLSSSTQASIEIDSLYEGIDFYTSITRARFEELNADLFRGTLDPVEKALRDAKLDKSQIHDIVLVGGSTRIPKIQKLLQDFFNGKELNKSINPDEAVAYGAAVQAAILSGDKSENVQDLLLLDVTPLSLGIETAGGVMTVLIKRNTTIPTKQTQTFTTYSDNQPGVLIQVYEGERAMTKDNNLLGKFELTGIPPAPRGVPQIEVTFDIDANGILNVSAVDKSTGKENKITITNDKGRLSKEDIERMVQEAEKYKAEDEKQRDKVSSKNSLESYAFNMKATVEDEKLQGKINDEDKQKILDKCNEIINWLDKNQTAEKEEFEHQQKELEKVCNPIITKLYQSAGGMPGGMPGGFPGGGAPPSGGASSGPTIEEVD
Sequence of UniProt P51617 (P51617 whole entry, looked up): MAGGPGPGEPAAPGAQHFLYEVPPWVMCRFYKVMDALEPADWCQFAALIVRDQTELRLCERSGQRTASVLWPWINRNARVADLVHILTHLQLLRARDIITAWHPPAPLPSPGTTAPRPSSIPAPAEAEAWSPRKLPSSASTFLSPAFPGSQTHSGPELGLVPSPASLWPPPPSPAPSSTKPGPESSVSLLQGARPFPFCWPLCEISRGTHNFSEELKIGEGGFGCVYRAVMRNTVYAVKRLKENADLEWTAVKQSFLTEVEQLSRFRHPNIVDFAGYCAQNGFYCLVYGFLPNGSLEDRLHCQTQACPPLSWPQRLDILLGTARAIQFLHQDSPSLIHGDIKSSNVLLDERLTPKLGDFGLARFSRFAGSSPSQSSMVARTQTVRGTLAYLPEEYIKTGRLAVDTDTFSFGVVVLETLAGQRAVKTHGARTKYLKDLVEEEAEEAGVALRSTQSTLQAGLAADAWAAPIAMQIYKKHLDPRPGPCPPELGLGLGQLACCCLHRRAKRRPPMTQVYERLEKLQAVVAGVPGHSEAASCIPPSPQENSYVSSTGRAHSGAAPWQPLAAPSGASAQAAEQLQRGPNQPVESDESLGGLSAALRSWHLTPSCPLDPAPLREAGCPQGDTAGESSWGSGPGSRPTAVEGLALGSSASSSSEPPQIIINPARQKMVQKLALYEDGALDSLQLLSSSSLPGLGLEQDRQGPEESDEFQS
Sequence of UniProt Q9H6K1 (Q9H6K1 whole entry, looked up): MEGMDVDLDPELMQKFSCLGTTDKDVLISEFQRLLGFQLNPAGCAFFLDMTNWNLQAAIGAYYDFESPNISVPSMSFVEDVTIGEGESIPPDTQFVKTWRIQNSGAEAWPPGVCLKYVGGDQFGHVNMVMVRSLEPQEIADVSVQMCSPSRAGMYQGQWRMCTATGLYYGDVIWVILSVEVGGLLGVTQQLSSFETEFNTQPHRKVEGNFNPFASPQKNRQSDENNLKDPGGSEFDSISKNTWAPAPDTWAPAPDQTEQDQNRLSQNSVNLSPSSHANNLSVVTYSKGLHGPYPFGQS
Sequence of UniProt Q9NVH2 (Q9NVH2 whole entry, looked up): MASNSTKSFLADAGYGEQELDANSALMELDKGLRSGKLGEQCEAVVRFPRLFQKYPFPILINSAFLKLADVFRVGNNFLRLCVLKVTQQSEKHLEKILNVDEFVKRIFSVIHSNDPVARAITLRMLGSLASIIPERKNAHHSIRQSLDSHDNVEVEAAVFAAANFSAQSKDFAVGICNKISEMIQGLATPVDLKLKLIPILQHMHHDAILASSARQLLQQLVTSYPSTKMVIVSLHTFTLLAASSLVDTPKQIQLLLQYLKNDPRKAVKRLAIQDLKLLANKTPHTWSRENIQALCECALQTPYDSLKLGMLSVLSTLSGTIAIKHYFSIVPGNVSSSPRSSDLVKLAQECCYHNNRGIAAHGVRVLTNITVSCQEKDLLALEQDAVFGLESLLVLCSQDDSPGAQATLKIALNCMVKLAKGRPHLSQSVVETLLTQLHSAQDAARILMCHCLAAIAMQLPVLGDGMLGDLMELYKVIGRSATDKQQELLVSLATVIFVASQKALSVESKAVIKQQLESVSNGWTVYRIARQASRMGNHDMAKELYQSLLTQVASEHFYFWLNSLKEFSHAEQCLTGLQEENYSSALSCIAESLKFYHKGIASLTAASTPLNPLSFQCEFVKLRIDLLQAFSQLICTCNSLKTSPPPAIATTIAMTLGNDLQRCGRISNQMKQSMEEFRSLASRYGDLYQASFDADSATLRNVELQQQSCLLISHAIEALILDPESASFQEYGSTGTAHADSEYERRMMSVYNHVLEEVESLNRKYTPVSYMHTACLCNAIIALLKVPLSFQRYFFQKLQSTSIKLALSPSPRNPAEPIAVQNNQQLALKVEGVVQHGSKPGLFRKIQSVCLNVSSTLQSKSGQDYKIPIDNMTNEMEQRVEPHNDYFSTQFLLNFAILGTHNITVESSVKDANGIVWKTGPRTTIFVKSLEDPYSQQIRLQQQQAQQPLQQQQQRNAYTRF

Row | Target | log2 fold change (erlotinib) | log2 fold change [1] | log2 fold change [2] | log2 fold change [3] | log2 fold change [4] | log2 fold change [5] | log2 fold change [6] | log2 fold change [7] | log2 fold change [8] | log2 fold change (IRAK-1-4 Inhibitor I) | log2 fold change (ibrutinib) | log2 fold change [9] | log2 fold change (ralimetinib) | log2 fold change [10] | log2 fold change [11] | log2 fold change [12] | log2 fold change [13] | log2 fold change [14] | log2 fold change [15] | log2 fold change [16]
1 | IRAK1 (UniProt P51617) | 0.038 | -0.054 | -0.108 | -0.015 | 0.028 | 0.039 | 0.117 | 0.023 | -0.096 | 0.023 | 0.032 | 0.195 | -0.024 | -0.031 | -0.018 | -0.013 | -0.028 | -0.086 | 0.062 | 0
2 | INTS14 (UniProt Q96SY0) | 0.007 | -0.13 | 0.025 | 0.008 | -0.012 | -0.001 | 0.018 | -0.01 | 0 | 0.006 | -0.006 | -0.008 | 0.023 | -0.012 | -0.048 | -0.003 | -0.029 | -0.004 | 0.006 | -0.01
3 | INPPL1 (UniProt O15357) | -0.01 | -0.034 | -0.018 | -0.052 | -0.006 | -0.02 | -0.051 | -0.021 | 0.003 | -0.034 | 0.012 | 0.02 | 0.049 | -0.013 | 0.004 | 0.011 | -0.005 | -0.001 | 0.034 | 0.014
4 | KCTD20 (UniProt Q7Z5Y7) | 0.072 | -0.145 | -0.006 | 0 | 0.001 | 0.063 | 0.038 | 0.081 | 0.083 | 0.048 | 0.109 | 0.071 | 0.099 | -0.009 | 0.044 | 0.062 | 0.034 | -0.001 | 0.105 | -0.051
5 | HMGN4 (UniProt O00479) | 0.015 | 0.238 | 0.063 | -0.056 | 0.017 | 0.048 | 0.293 | 0.201 | -0.044 | -0.046 | -0.067 | 0.051 | -0.249 | 0 | -0.097 | -0.011 | 0.016 | -0.014 | -0.077 | 0.022
6 | GPA33 (UniProt Q99795) | -0.014 | 0.082 | -0.002 | -0.091 | -0.032 | -0.05 | -0.151 | 0.001 | 0.046 | 0.024 | 0.037 | -0.029 | 0.188 | -0.123 | -0.067 | -0.091 | 0 |  | -0.024 | 0.026
7 | GTPBP2 (UniProt Q9BX10) | -0.008 | -0.051 | -0.05 | -0.002 | -0.011 | 0.02 | -0.032 | -0.058 | -0.017 | 0.023 | 0.008 | -0.123 | 0.042 | -0.035 | 0 | 0.004 | -0.018 | 0 | 0.047 | -0.032
8 | INTS7 (UniProt Q9NVH2) | 0.076 | -0.183 | -0.01 | 0.041 | 0.441 (active) | -0.044 | 0.026 | -0.019 | 0.035 | 0 | 0.012 | 0.061 | 0.083 | -0.024 | 0.023 | 0.023 | -0.09 | 0.543 (active) | 0.007 | 0.039
9 | ILRUN (UniProt Q9H6K1) | -0.004 | 0.056 | 0.004 | -0.018 | 0.016 | 0.018 | 0.011 | 0.006 | 0.033 | 0.02 | -0.002 | -0.011 | 0.001 | -0.019 | 0.007 | 0.035 | -0.03 | 0.009 | 0.018 | 0.02
10 | KEAP1 (UniProt Q14145) | 0.048 | 0.006 | 0.018 | -0.005 | 0.014 | 0.015 | -0.006 | 0.038 | 0.018 | -0.006 | 0.014 | 0.001 | 0.017 | -0.014 | -0.015 | -0.026 | -0.049 | 0.012 | 0.019 | -0.024
11 | HSPA8 (UniProt P11142) | -0.022 | 0.003 | 0.008 | 0.002 | -0.028 | -0.004 | 0.038 | 0.016 | -0.009 | -0.008 | -0.02 | -0.002 | -0.015 | -0.003 | 0.001 | -0.022 | 0.005 | -0.013 | -0.002 | 0.009
12 | HADHB (UniProt P55084) | -0.108 | -0.039 | 0.367 (active) | -0.036 | -0.128 | -0.029 | 0.011 | -0.066 | 0.062 | 0.025 | 0.086 | -0.05 | 0.002 | 0.104 | -0.024 | -0.046 | 0.028 | 0.062 | -0.03 | 0.077
13 | IGF2BP2 (UniProt Q9Y6M1) | 0.022 | 0.049 | -0.041 | -0.032 | 0.031 | 0 | -0.08 | -0.023 | 0.051 | -0.022 | 0.035 | 0.007 | 0.056 | 0.035 | 0.007 | -0.008 | -0.036 | -0.075 | 0.006 | 0.056
